# Measurements reported in ChEMBL document CHEMBL3988442, “University of Dundee, Small-Polar-MMV Screening Library” (2021).
# Hit rate of the full screen: of about 69,000 compounds, about 1,000 (1.4%) showed an effect of 50% or more. The list comes from a sample in which strong results are over-represented; it also holds similar structures and randomly drawn compounds.
# Tested on: Leishmania donovani
# Test: Leishmania intramacrophage assay
# Assay type: functional, organism-based
# Design: scale not given: in the data most compounds retested in dose-response had high values
smiles,measurement,setting,value
O=C(c1cc(C2CCCCN2CCO)n[nH]1)N1CCOCC1.O=CO (stereo unspecified),Percent Effect,"30.3 µM, […]",-5.533%
CN[C@@H](C)C(=O)N(Cc1cccc(C)c1)Cc1ccccc1OC,Percent Effect,"30.3 µM, […]",82.29%
COCC(=O)N(Cc1cccc(C)c1)Cc1ccccc1OC,Percent Effect,"30.3 µM, […]",40.9%
COc1ccccc1CN(Cc1cccc(C)c1)C(=O)[C@@H](N)CC(=O)O,Percent Effect,"30.3 µM, […]",13.42%
CC1CN(C(=O)C2(c3cccc(F)c3)CCOCC2)CCO1 (stereo unspecified),Percent Effect,"30.3 µM, […]",18.33%
O=C(NCCCN1CCc2ccccc2C1)c1ccccc1Br,Percent Effect,30 µM,36.73%
O=C(NCCCN1CCc2ccccc2C1)c1ccccc1Cl,Percent Effect,30 µM,53%
Cc1ccccc1C(=O)NCCCN1CCc2ccccc2C1,Percent Effect,30 µM,9.574%
N#Cc1ccc(OCC(O)CN2CCC(Cn3cccn3)CC2)cc1 (stereo unspecified),Percent Effect,30 µM,5.34%
Cc1cnc(N2C[C@@H]3CN(C4CCOC4)CCC[C@]3(C(=O)O)C2)nc1.O=C(O)C(F)(F)F (stereo partly specified),Percent Effect,"30.3 µM, […]",51.36%
O=C(O)C(F)(F)F.O=C(O)[C@]12CCCN(CC3CCOC3)C[C@H]1CN(c1ncccn1)C2 (stereo partly specified),Percent Effect,"30.3 µM, […]",22.4%
O=C(O)C(F)(F)F.O=C(O)[C@]12CCCN(C3CCOC3)C[C@H]1CN(c1nncs1)C2 (stereo partly specified),Percent Effect,"30.3 µM, […]",23.22%
CC(C)(C)OC(=O)N1CCCC[C@H]1C(=O)NCc1nccs1,Percent Effect,"30 µM, 30.03 µM",12.63%
CCc1c(C)sc(NC(=O)CN2CCOCC2)c1C(=O)OC,Percent Effect,"30.3 µM, […]",-39.48%
CCc1c(C)sc(NC(=O)CN2CCN(CC)CC2)c1C(=O)OC,Percent Effect,"30 µM, 30.03 µM",52.48%
CCOC(=O)c1c(NC(=O)CN2CCN(C(C)=O)CC2)sc(C)c1C,Percent Effect,"30.3 µM, […]",29.91%
Cc1cc(NC(=O)CN2CCCC2c2c(C)nn(C)c2Cl)on1 (stereo unspecified),Percent Effect,30 µM,24.03%
CCc1cc(CN(C)C(=O)c2cnon2)on1,Percent Effect,"30.3 µM, […]",11.76%
CCc1cc(CN(C)C(=O)c2cc(=O)[nH]c(=O)[nH]2)on1,Percent Effect,"30.3 µM, […]",53.82%
CCc1cc(CN(C)C(=O)c2cnn[nH]2)on1,Percent Effect,"30.3 µM, […]",12.71%
CCN1CCN(C(=O)c2cc(-c3cccs3)cs2)CC1,Percent Effect,"30.3 µM, […]",-1.143%
Cc1ccc(Cl)cc1NC(=O)C1CSc2ncc(C)c(=O)n2C1 (stereo unspecified),Percent Effect,"30.3 µM, […]",17.12%
COc1cccc(CN(C)c2ncc(C(N)=O)cc2Cl)c1,Percent Effect,"30.3 µM, […]",-8.015%
CCc1nc(C)c(C(=O)NCCNc2ncnc3sccc23)s1,Percent Effect,"30.3 µM, […]",59.68%
CCc1ncc(C(=O)NCCNc2ncnc3sccc23)s1,Percent Effect,"30.3 µM, […]",26.76%
Cc1ncc(C(=O)NCCNc2ncnc3sccc23)s1,Percent Effect,"30.3 µM, […]",20.47%
CC1(C)CCC(C(=O)N2CCCO2)c2ccccc21 (stereo unspecified),Percent Effect,"30.3 µM, […]",9.47%
CN(C)S(=O)(=O)N1CCC(c2c(C(N)=O)sc3ccccc23)C1 (stereo unspecified),Percent Effect,"30.3 µM, […]",31.42%
NC(=O)Nc1cccc(F)c1C(=O)NC1CCCC1,Percent Effect,"30.3 µM, […]",3.755%
CC(C)Oc1cccc(CNC(Cc2ccsc2)c2nccs2)c1.Cl (stereo unspecified),Percent Effect,"30.3 µM, […]",-38.1%
Cc1cccnc1C(Cc1ccsc1)NCc1cnc(N(C)C)nc1 (stereo unspecified),Percent Effect,"30.3 µM, […]",17.18%
COc1ccc(CNC(Cc2ccsc2)c2ccc(C)cn2)cc1OC.Cl (stereo unspecified),Percent Effect,"30.3 µM, […]",12%
COc1cccc(OC)c1CNC(Cc1ccsc1)c1ccc(C)cn1 (stereo unspecified),Percent Effect,"30.3 µM, […]",99.68%
COc1ccc(CNC(Cc2ccsc2)c2ccc(C)cn2)c(OC)c1 (stereo unspecified),Percent Effect,"30.3 µM, […]",62.45%
COc1ccc(CNC(Cc2ccsc2)c2ncccc2C)cc1OC (stereo unspecified),Percent Effect,"30.3 µM, […]",25.36%
N#Cc1c2n(c3c(=O)[nH]cnc13)CCCCC2,Percent Effect,"30.3 µM, […]",19.13%
Cc1ccccc1CNCc1cc(Cl)ccc1O,Percent Effect,"30.3 µM, […]",-18.5%
Cc1ccc(C)c(NCc2nc3n(n2)CCCCC3)c1,Percent Effect,"30.3 µM, […]",-6.245%
CSc1cccc(CN(C)C(=O)c2ccc(C3CCCNC3)cc2)c1 (stereo unspecified),Percent Effect,"30.3 µM, […]",52.27%
CSc1cccc(CN(C)C(=O)c2cccc(C3CCCNC3)c2)c1 (stereo unspecified),Percent Effect,"30.3 µM, […]",27.95%
CN(Cc1ccc2c(c1)OCO2)C(=O)c1ccc(C2CCCNC2)cc1 (stereo unspecified),Percent Effect,"30.3 µM, […]",4.185%
CC(C)NC(=O)c1noc2c1CN(Cc1cnn(C)c1)CC2,Percent Effect,"30.3 µM, […]",0.4989%
Cc1noc(C)c1C(=O)NCc1ccc(N2CCCCCC2)nc1,Percent Effect,30 µM,36.14%
CNc1nc(C)cc(NCc2cc(C)cc3c(C)c(C)[nH]c23)n1,Percent Effect,"30.3 µM, […]",35.88%
CCc1[nH]c2c(CNc3nc(C)cc(NC)n3)cc(C)cc2c1C,Percent Effect,"30.3 µM, […]",89.36%
CCc1[nH]c2c(CNc3cc(C)nc(NC)n3)cc(C)cc2c1C,Percent Effect,"30.3 µM, […]",71.01%
CCc1[nH]c2c(CNc3nccc(N)n3)cc(C)cc2c1C,Percent Effect,"30.3 µM, […]",21.52%
CCc1[nH]c2c(CNc3cncc(C(=O)OC)n3)cc(C)cc2c1C,Percent Effect,"30.3 µM, […]",-70.43%
CNc1cc(C)nc(NCc2cc(C)cc3c(C)c(C)[nH]c23)n1,Percent Effect,"30.3 µM, […]",-40.33%
CC(C)c1ccc(S(=O)(=O)NC2CCN(CC(F)(F)F)C2)cc1 (stereo unspecified),Percent Effect,"30.3 µM, […]",20.88%
O=C(CC1CCCC1)N1CCCC1c1ccc(CN2CCOCC2)cn1 (stereo unspecified),Percent Effect,"30.3 µM, […]",7.793%
COc1ccccc1CN1C[C@@H](F)[C@@H](OCc2nc3ncccc3[nH]2)C1,Percent Effect,"30.3 µM, […]",33.82%
CCC(NC(=O)Cn1ccc(=O)n(C)c1=O)c1ccc(OC)cc1 (stereo unspecified),Percent Effect,"30.3 µM, […]",24.09%
CCc1ocnc1C(=O)Nc1ccc2ccn(CCN(C)C)c2c1,Percent Effect,"30.3 µM, […]",-1.774%
COCC(=O)N1CCC2(CC1)CC(COC)N(Cc1ccccn1)C2.O=C(O)C(F)(F)F (stereo unspecified),Percent Effect,"30.3 µM, […]",12.17%
COCC1CC2(CCN(Cc3nccs3)CC2)CN1Cc1ccccn1.O=C(O)C(F)(F)F.O=C(O)C(F)(F)F.O=C(O)C(F)(F)F (stereo unspecified),Percent Effect,"30.3 µM, […]",50.9%
COCC1CC2(CCN(Cc3ccccn3)CC2)CN1c1ncccn1.O=C(O)C(F)(F)F.O=C(O)C(F)(F)F.O=C(O)C(F)(F)F (stereo unspecified),Percent Effect,"30.3 µM, […]",-16.53%
O=C(O)C(F)(F)F.O=C1CC[C@H]2[C@H](CCN2C(=O)C2CCOCC2)N1Cc1ccncc1,Percent Effect,"30 µM, 30.03 µM",15.79%
CS(=O)(=O)c1ccc(CNC(=O)N2CCC(c3ccccc3)CC2)cc1,Percent Effect,"30 µM, 30.03 µM",-1.511%
Cc1cc(CN2C[C@@H]3CN(C(=O)c4cccn4C)CCO[C@@H]3C2)no1.O=C(O)C(F)(F)F,Percent Effect,"30.3 µM, […]",11.08%
Cn1cc(CN2C[C@@H]3CN(C(=O)c4cccn4C)CCO[C@@H]3C2)cn1,Percent Effect,"30.3 µM, […]",58.31%
Cn1cccc1C(=O)N1CCO[C@@H]2CN(Cc3ccco3)C[C@@H]2C1,Percent Effect,"30.3 µM, […]",19.73%
COCC1CN(CC2CC2)Cc2nn(CC3CC3)cc21.O=C(O)C(F)(F)F (stereo unspecified),Percent Effect,"30.3 µM, […]",8.658%
O=C1OCCN1CCOc1nc(-c2ccccc2Cl)no1,Percent Effect,"30 µM, 30.03 µM",4.618%
Cc1cnc(NC(=O)C(C)n2ccc(C(F)(F)F)n2)s1 (stereo unspecified),Percent Effect,"30.3 µM, […]",59.23%
CC(C(=O)Nc1ccc(Cl)cn1)n1ccc(C(F)(F)F)n1 (stereo unspecified),Percent Effect,"30.3 µM, […]",46.39%
Cc1ccc(NC(=O)C(C)n2ccc(C(F)(F)F)n2)nc1 (stereo unspecified),Percent Effect,"30.3 µM, […]",38.05%
Cc1cc(C(=O)N2CCCCC2C)ccc1NC(=O)N1CCOCC1 (stereo unspecified),Percent Effect,30 µM,22%
O=C(O)C(F)(F)F.c1cnc(N2Cc3nccn3CC(COc3cccnc3)C2)nc1 (stereo unspecified),Percent Effect,"30.3 µM, […]",5.012%
CN(C)c1ncc(-c2cncn2CCc2ccc3c(c2)OCCO3)cn1.Cl,Percent Effect,"30.3 µM, […]",20.21%
Cc1cccc(C2(C(=O)NCCCn3cccn3)CC2)c1,Percent Effect,"30 µM, 30.03 µM",17.4%
Cc1ccc(C(CCNCCN(C)C)C2CCOC(C)(C)C2)cc1.O=C(O)C(=O)O (stereo unspecified),Percent Effect,"30.3 µM, […]",99.98%
Cc1ccc(C)c(C(=O)N2CCOC(CCN(C)C)C2)c1 (stereo unspecified),Percent Effect,"30.3 µM, […]",10.51%
Cc1ccc(C(CCNCCCN(C)C)C2CCOC(C)(C)C2)cc1.O=C(O)C(=O)O (stereo unspecified),Percent Effect,"30.3 µM, […]",85.22%
Cc1ccc(C(C(=O)NCCN2CCC(CO)CC2)N(C)C)cc1 (stereo unspecified),Percent Effect,"30.3 µM, […]",25.71%
CCN(CC)CCCNCC1CCOC(C)(C)C1 (stereo unspecified),Percent Effect,"30.3 µM, […]",15.48%
COCCn1ccc2cc(C(=O)NC3CCOC(C)(C)C3)ccc21 (stereo unspecified),Percent Effect,"30.3 µM, […]",4.385%
CCc1noc(C(C)N2CCC(C)CC2)n1 (stereo unspecified),Percent Effect,30 µM,28.8%
Cn1nc(COc2cccnc2)c2c1CCN(c1cnccn1)C2.O=CO.O=CO,Percent Effect,"30 µM, 30.03 µM",-2.364%
CCCn1nc(C)c(C(=O)N(C)[C@@H]2CC[C@@H](OC)[C@@H]2O)c1C,Percent Effect,"30.3 µM, […]",19.04%
CC(C(=O)Nc1ccc(N2CCCC2)nc1)n1cccn1 (stereo unspecified),Percent Effect,30 µM,19.04%
Cc1noc(C)c1CCCNC(=O)C1CCN(C(C)C)CC1,Percent Effect,"30.3 µM, […]",24.48%
Cc1nc2cc(CNC(=O)C3CC(=O)N(C4CCCC4)C3)ccc2n1C (stereo unspecified),Percent Effect,"30.3 µM, […]",2.689%
Cc1nc2cc(CNC(=O)C3CC(=O)N(CCN(C)C)C3)ccc2n1C (stereo unspecified),Percent Effect,"30.3 µM, […]",7.725%
CCN1CC(C(=O)NCc2ccc3c(c2)nc(C)n3C)CCC1=O (stereo unspecified),Percent Effect,"30.3 µM, […]",73.45%
CC(C)c1cc(C(=O)O)nc2[nH]c(=O)[nH]c(=O)c12,Percent Effect,"30.3 µM, […]",-5.63%
CCCc1nc(CN2CCCN(Cc3nccn3C)CC2)no1,Percent Effect,30 µM,36.47%
O=C(c1ccc[nH]1)N1CCc2cc(S(=O)(=O)N3CCOCC3)ccc2C1,Percent Effect,"30.3 µM, […]",17.1%
O=C(c1cc[nH]n1)N1CCc2ccc(S(=O)(=O)N3CCOCC3)cc2C1,Percent Effect,"30.3 µM, […]",52.38%
O=C(c1ccc[nH]1)N1CCc2ccc(S(=O)(=O)N3CCOCC3)cc2C1,Percent Effect,"30.3 µM, […]",-1.46%
Cl.NC1CCc2nc(-c3cccnc3)nc(Nc3ccc(F)cc3)c2C1 (stereo unspecified),Percent Effect,"30.3 µM, […]",94.83%
CN(CC1CCCO1)c1nc(-c2cccnc2)nc2c1CCNCC2 (stereo unspecified),Percent Effect,"30.3 µM, […]",34.58%
CCc1noc(CNc2nc(-c3cccnc3)nc3c2CCNCC3)n1,Percent Effect,"30.3 µM, […]",27.11%
CC(O)CNc1nc(-c2cccnc2)nc2c1CCC2 (stereo unspecified),Percent Effect,"30.3 µM, […]",13.01%
c1cncc(-c2nc3c(c(NCC4(c5ccncc5)CC4)n2)CCC3)c1,Percent Effect,"30.3 µM, […]",33.94%
CNS(=O)(=O)CC(=O)NC(C)Cc1ccc(-c2ccccc2)cc1 (stereo unspecified),Percent Effect,"30.3 µM, […]",32.54%
CN(CCN(C)S(=O)(=O)CC1CCOCC1)c1ccccc1,Percent Effect,"30.3 µM, […]",4.21%
Fc1ccccc1NCc1nc2n(n1)CCCCC2,Percent Effect,"30.3 µM, […]",-12.91%
O=C(C1=CC2(CCNCC2)c2ccccc21)N1CCCC1,Percent Effect,"30 µM, 30.03 µM",-18.75%
CC(=O)N1CCC2(C=C(C(=O)NC3CC3)c3ccccc32)CC1,Percent Effect,"30.3 µM, […]",1.849%
O=C(Nc1ccccc1)C1=CC2(CCNCC2)c2ccccc21,Percent Effect,"30 µM, 30.03 µM",52.55%
